# According to PubChem BioAssay (EPA / NIEHS):
# Values joined by “and” are separate entries in the source; they are usually repeats but may differ in a detail not shown here. Equal entries are not always repeated. Inconclusive results are not listed. Active and inactive are the calls of the source. The calls were made as follows: active = hit-call score of the fitted dose curve at least 0.9, where 1 is the maximum; inconclusive = response in the unintended direction; inactive = score below 0.9.
# Assays:
# [1] = molecular target: Nuclear receptor subfamily 1 group I member 2 (Homo sapiens) (UniProt O75469); assay: NVS_NR_hPXR: NovaScreen (NVS) Nuclear Receptor Binding Assay for human Pregnane X Receptor (PXR) (AID 2283365);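 also: a drop in FRET signal versus DMSO baseline means the compound binds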
# Chain of Nuclear receptor subfamily 1 group I member 2 (Homo sapiens) (O75469 whole entry, looked up): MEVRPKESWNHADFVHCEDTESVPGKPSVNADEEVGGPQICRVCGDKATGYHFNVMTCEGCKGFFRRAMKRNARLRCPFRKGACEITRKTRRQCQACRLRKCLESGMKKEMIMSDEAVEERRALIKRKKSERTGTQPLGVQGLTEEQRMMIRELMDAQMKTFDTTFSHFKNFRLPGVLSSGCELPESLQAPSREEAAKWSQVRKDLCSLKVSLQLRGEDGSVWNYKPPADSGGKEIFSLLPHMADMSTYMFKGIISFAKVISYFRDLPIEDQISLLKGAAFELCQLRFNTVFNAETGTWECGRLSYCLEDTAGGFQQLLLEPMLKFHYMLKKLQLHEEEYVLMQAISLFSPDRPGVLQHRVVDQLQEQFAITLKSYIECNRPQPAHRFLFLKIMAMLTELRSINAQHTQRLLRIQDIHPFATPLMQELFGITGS
# Method in brief: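 Human PXR protein, cell-free; compound added, incubated 2 h, TR-FRET read. Signal decrease vs DMSO = binding. Screened 25 uM duplicate, actives re-run as dilution series.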
# [2] = molecular target: guinea pig Sigma Receptor, Non-selective Binding, SIGMAR1 (gene 100135589) (UniProt Q60492); assay: NVS_OR_gSIGMA_NonSelective: NovaScreen (NVS) Nuclear Receptor Binding Assay for guinea pig Sigma Receptor, Non-selective Binding (AID 2283367)
# Chain of guinea pig Sigma Receptor, Non-selective Binding, SIGMAR1 (gene 100135589) (Q60492 whole entry, looked up): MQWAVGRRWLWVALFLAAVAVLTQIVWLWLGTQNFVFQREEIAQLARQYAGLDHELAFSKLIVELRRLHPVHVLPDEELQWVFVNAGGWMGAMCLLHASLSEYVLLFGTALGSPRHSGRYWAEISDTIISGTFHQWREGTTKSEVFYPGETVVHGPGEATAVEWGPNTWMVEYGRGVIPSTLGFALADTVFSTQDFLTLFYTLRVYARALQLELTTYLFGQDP
# Method in brief: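 Test chemicals were screened in duplicate at 25 uM, then in concentration series if active, against radioligand binding to guinea pig brain membranes; filtration and scintillation counting at 1 h measured remaining bound ligand.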
# [3] = system: guinea pig Dopamine Transporter (DAT), gene 100714898; assay: NVS_TR_gDAT: NovaScreen (NVS) Transporter Assay for guinea pig Dopamine Transporter (DAT) (AID 2283369);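 also: active compounds lower bound radioligand signal relative to DMSO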
# Method in brief: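 Scintillation counts of filter-retained radioligand report binding to guinea pig striatal membranes after 2 h. Activity scored as signal loss relative to DMSO, first at 25 uM in duplicate, then in concentration series to 50 uM.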
# [4] = molecular target: human Serotonin Transporter (SERT), SLC6A4 (gene 6532) (UniProt P31645); assay: NVS_TR_hSERT: NovaScreen (NVS) Transporter Assay for human Serotonin Transporter (SERT) (AID 2283372)
# Chain of human Serotonin Transporter (SERT), SLC6A4 (gene 6532) (P31645 whole entry, looked up): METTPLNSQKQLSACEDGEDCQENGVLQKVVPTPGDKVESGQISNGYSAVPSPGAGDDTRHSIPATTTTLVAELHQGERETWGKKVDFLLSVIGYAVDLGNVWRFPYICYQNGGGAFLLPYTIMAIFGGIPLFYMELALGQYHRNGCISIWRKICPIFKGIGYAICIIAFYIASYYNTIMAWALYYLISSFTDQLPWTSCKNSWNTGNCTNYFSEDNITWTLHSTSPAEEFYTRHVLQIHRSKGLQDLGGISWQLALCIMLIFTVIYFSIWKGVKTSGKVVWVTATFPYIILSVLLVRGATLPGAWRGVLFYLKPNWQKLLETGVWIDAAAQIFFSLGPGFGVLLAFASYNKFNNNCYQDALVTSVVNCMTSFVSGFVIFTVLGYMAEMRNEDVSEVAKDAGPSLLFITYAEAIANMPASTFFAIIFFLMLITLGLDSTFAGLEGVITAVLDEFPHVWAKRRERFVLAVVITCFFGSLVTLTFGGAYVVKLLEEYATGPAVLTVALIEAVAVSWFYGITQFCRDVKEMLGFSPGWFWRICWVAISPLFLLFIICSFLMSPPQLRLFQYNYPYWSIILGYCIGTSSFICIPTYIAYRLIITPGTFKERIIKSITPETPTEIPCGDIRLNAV
# Description: NVS_TR_hSERT is a biochemical, single-readout assay that uses extracted gene-proteins from Human platelet membranes in a tissue-based cell-free assay. Measurements were taken 1 hour after chemical dosing in a 96-well plate.NVS_TR_hSERT is one of one assay component(s) measured or calculated from the NVS_TR_hSERT assay. It is designed to make measurements of radioligand binding, a form of binding reporter, as detected with scintillation counting signals by Filter-based radiodetection technology.Data from the assay component NVS_TR_hSERT was analyzed into 1 assay endpoint. This assay endpoint, NVS_TR_hSERT, was analyzed in the positive analysis fitting direction relative to DMSO as the negative control and baseline of activity. Using a type of binding reporter, loss-of-signal activity can be used to understand changes in the binding as they relate to the gene SLC6A4. Furthermore, this assay endpoint can be referred to as a primary readout, because the performed assay has only produced 1 assay endpoint. To generalize the intended target to other relatable targets, this assay endpoint is annotated to the transporter intended target family, where the subfamily is neurotransmitter transporter.
# Binding assays used specific radioligands (tritiated, iodinated) with non-radioactive competitive displacement ligands in agonist or antagonist protocols (as indicated) and various reference compounds and inhibitors to titrate specific binding to receptors and transporters. Most enzyme assays (CYPs, kinases, phosphatases, proteases, HDACs) used recombinant protein and specific substrates (fluorescence mostly, some colorimetric and radioactive) and inhibitors, followed by a biochemical separation of substrate and product. All assays for the biochemical HTS were initially run in duplicate at a single concentration (10 uM for CYP450 assays and 25 uM for all others). […] Each assay was run with positive and negative controls, and concurrent controls on every plate. […]
# [5] = system: rat Norepinephrine Transporter (NET), gene 83511; assay: NVS_TR_rNET: NovaScreen (NVS) Transporter Assay for rat Norepinephrine Transporter (NET) (AID 2283373)
# Method in brief: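 Competitive radioligand displacement at the rat NET using forebrain membrane preparations, 1 h incubation, filter-based scintillation readout. Primary testing in duplicate at a single 25 uM concentration; confirmed actives retested across concentrations.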
# [6] = molecular target: Glucocorticoid receptor (Homo sapiens) (UniProt P04150); assay: NVS_NR_hGR: NovaScreen (NVS) Nuclear Receptor Binding Assay for human Glucocorticoid Receptor (GR) (AID 2283363)
# Chain of Glucocorticoid receptor (Homo sapiens) (P04150 whole entry, looked up): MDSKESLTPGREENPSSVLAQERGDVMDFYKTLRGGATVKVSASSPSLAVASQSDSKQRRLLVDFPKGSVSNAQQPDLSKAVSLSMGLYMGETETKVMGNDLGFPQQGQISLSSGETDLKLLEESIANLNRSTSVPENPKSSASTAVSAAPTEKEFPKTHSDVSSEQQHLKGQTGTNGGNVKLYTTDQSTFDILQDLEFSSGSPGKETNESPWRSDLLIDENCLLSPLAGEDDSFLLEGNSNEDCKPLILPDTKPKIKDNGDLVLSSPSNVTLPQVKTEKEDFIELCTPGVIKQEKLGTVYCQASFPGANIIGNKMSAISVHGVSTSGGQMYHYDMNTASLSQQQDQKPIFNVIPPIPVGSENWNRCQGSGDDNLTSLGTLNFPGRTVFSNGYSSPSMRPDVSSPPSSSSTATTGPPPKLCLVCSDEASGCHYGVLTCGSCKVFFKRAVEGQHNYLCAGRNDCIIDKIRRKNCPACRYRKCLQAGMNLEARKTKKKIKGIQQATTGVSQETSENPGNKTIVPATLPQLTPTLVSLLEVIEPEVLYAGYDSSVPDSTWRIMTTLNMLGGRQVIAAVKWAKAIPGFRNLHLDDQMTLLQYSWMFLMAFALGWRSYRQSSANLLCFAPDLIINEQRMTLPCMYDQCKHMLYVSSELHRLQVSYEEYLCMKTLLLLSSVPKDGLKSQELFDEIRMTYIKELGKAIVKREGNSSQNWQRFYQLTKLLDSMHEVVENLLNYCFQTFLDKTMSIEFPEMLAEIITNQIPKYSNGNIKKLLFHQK
# Method in brief: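 Single-readout cell-free binding: radioligand plus extracted receptor, 16-hour dosing, filter radiodetection; 25 uM duplicate primary, concentration series secondary.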
# [7] = molecular target: Peroxisome proliferator-activated receptor gamma (Homo sapiens) (UniProt P37231); assay: NVS_NR_hPPARg: NovaScreen (NVS) Nuclear Receptor Binding Assay for human Peroxisome Proliferator-activated Receptor gamma (PPARg) (AID 2283370)
# Chain of Peroxisome proliferator-activated receptor gamma (Homo sapiens) (P37231 whole entry, looked up): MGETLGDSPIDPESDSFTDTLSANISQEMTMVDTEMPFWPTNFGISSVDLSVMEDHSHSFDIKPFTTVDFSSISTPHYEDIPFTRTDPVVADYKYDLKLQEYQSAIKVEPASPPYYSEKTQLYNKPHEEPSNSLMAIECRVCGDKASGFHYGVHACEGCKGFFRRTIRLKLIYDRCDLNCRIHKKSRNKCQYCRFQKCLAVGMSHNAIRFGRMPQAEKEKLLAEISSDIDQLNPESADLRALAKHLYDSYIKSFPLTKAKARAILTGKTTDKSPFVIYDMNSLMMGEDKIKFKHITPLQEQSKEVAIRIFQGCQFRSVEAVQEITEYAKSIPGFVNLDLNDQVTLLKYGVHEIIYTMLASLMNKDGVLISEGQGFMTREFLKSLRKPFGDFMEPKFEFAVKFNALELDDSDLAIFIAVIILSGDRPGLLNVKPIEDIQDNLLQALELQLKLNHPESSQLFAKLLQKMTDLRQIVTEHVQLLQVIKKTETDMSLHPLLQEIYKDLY
# Method in brief: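 Chemicals were tested first in duplicate at 25 uM, then in concentration series if active. Binding to cell-free PPARg protein was measured by fluorescence polarization after 2 h, with loss of signal scored against DMSO.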
# [8] = molecular target: human Dopamine Transporter (DAT), SLC6A3 (gene 6531) (UniProt Q01959); assay: NVS_TR_hDAT: NovaScreen (NVS) Transporter Assay for human Dopamine Transporter (DAT) (AID 2283374);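 also: activity means loss of bound radioligand signal relative to DMSO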
# Chain of human Dopamine Transporter (DAT), SLC6A3 (gene 6531) (Q01959 whole entry, looked up): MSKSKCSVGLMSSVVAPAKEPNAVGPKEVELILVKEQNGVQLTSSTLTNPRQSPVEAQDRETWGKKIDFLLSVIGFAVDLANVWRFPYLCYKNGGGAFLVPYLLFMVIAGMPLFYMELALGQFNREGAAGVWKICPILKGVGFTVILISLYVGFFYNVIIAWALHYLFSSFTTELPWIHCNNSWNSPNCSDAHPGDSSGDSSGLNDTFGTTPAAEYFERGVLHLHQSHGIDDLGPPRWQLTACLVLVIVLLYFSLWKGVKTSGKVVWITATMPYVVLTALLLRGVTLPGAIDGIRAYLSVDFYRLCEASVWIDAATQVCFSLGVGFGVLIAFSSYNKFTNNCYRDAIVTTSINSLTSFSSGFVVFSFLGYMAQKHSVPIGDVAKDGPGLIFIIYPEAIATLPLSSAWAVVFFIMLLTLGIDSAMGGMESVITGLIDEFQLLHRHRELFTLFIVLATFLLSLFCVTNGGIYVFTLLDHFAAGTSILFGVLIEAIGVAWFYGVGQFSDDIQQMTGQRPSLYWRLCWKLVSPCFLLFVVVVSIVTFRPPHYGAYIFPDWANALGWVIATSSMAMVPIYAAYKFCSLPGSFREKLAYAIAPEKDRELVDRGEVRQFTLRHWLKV
# Method in brief: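 Extracted human SLC6A3 protein incubated 1 h with radioligand and test chemical; bound fraction separated on filters and counted. Single 25 uM duplicate screen preceded concentration-response follow-up; positive and negative controls on every plate.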
# [9] = molecular target: rat Androgen Receptor (AR), Ar (gene 24208) (UniProt P15207); assay: NVS_NR_rAR: NovaScreen (NVS) Nuclear Receptor Binding Assay for rat Androgen Receptor (AR) (AID 2283366)
# Chain of rat Androgen Receptor (AR), Ar (gene 24208) (P15207 whole entry, looked up): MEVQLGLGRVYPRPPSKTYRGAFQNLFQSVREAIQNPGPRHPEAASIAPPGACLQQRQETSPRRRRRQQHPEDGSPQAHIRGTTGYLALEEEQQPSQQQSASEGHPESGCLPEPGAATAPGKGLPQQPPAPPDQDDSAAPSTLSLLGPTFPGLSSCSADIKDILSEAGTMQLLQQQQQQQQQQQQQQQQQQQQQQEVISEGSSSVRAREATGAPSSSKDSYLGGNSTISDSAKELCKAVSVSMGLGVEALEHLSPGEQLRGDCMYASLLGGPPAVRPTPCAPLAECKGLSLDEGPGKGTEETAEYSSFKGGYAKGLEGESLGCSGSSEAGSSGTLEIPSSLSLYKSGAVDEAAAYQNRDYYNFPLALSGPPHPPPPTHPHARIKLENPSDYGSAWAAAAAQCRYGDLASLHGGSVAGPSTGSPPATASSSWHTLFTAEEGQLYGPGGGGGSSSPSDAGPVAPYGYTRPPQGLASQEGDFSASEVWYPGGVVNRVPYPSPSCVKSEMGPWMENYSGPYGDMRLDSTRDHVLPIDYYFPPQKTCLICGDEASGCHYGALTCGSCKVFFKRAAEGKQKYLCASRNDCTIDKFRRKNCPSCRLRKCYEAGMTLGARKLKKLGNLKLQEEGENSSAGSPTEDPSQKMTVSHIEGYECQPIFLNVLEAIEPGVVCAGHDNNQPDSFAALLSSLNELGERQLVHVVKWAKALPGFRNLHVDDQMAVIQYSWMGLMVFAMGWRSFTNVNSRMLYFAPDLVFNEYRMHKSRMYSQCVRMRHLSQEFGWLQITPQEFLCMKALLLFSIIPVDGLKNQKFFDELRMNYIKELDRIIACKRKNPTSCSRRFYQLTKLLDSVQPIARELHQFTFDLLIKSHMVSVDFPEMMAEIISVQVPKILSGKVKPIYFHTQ
# Method in brief: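 Actives from a duplicate single-concentration (25 uM) primary run went on to concentration series. Displacement of radioligand was counted by filtration and scintillation, 18 h post-dose, using prostate extracts from testosterone-pretreated rats, with DMSO as baseline.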
# [10] = molecular target: human Adenosine Transporter (Adot), SLC29A1 (gene 2030) (UniProt Q99808); assay: NVS_TR_hAdoT: NovaScreen (NVS) Transporter Assay for human Adenosine Transporter (Adot) (AID 2283368)
# Chain of human Adenosine Transporter (Adot), SLC29A1 (gene 2030) (Q99808 whole entry, looked up): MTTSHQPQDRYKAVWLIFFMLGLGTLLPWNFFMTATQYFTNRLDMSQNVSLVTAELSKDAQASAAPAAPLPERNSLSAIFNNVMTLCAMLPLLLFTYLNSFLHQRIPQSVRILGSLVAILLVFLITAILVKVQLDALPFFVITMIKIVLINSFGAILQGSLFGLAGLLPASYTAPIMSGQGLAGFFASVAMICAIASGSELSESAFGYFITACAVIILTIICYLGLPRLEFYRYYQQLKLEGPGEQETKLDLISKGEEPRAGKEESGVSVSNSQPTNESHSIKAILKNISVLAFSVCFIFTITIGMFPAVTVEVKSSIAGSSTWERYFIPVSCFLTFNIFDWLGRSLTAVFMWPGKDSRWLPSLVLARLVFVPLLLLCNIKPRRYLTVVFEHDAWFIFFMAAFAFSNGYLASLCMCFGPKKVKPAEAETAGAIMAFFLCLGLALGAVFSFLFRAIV
# Method in brief: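 Binding displacement on U937 extracted protein, read 1 h post-dose by filtration and scintillation counting. Primary duplicate test at 25 uM, then singleton concentration series with 50 uM top; DMSO baseline.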
smiles,measurement,setting,value
COc1ccc(OC(F)(F)F)cc1CN[C@H]1CCCN[C@H]1c1ccccc1,AC50,[1],7.41 µM (active)
same,AC50,[2],15.8 µM (active)
same,AC50,[3],11.9 µM (active)
same,AC50,[4],12.5 µM (active)
same,AC50,[5],8.18 µM (active)
CC(=O)O[C@]1(C(C)=O)CC[C@H]2[C@@H]3C=C(Cl)C4=CC(=O)[C@@H]5C[C@@H]5[C@]4(C)[C@H]3CC[C@@]21C,outcome,[1],inactive
CCCCc1nc2cccnc2n1Cc1ccc(-c2ccccc2-c2nnn[nH]2)cc1,outcome,[6],inactive
same,AC50,[7],4.96 µM (active)
Cc1cc(Cc2ccc(N)c(C)c2)ccc1N,outcome,[6],inactive
same,outcome,[5],inactive
same,AC50,[8],8.53 µM (active)
O=C1OC(c2ccc(O)cc2)(c2ccc(O)cc2)c2ccccc21,AC50,[9],6.69 µM (active)
same,AC50,[8],6.6 µM (active)
Cc1c(C)c2c(c(C)c1O)CCC(C)(COc1ccc(CC3SC(=O)NC3=O)cc1)O2 (stereo not drawn),outcome,[9],inactive
same,AC50,[2],35 µM (active)
CC(C)OC(=O)C(C)(C)Oc1ccc(C(=O)c2ccc(Cl)cc2)cc1,AC50,[1],41.2 µM (active)
same,outcome,[8],inactive
CCc1nc(N)nc(N)c1-c1ccc(Cl)cc1,AC50,[2],2.45 µM (active)
same,AC50,[3],1.18 µM (active)
same,outcome,[7],inactive
same,AC50,[5],6.82 µM (active)
same,AC50,[8],0.754 µM (active)
CC(=O)[C@@]1(O)CC[C@H]2[C@@H]3CCC4=CC(=O)CC[C@]4(C)[C@H]3CC[C@@]21C,outcome,[1],inactive
CCCCC(CC)COP(=O)(OCC(CC)CCCC)OCC(CC)CCCC (stereo not drawn),outcome,[6],inactive
same,outcome,[3],inactive
same,outcome,[7],inactive
same,outcome,[8],inactive
CN(C)C(=O)NC1(c2ccccc2)CCN(CC[C@@]2(c3ccc(F)c(F)c3)CN(C(=O)c3ccccc3)CCO2)CC1,outcome,[1],inactive
same,outcome,[7],inactive
COc1ccc(C(=O)Nc2nc3ccccc3c(NCc3ccccc3)c2C#N)cc1,outcome,[1],inactive
S=c1[nH]c2ccccc2s1,outcome,[6],inactive
same,outcome,[7],inactive
CCCCCCCCCCCCCCOS(=O)(=O)O,AC50,[6],2.14 µM (active)
same,AC50,[1],7.25 µM (active)
same,AC50,[7],1.78 µM (active)
same,AC50,[8],41 µM (active)
O=C1NC(=O)C(c2ccccc2)(c2ccccc2)N1,outcome,[1],inactive
same,AC50,[8],5.81 µM (active)
O=C1c2c(O)cccc2Cc2cccc(O)c21,outcome,[1],inactive
Cc1ccc(-c2cc(C(F)(F)F)nn2-c2ccc(S(N)(=O)=O)cc2)cc1,outcome,[9],inactive
CCCCOC(=O)CCCCC(=O)OCCCC,outcome,[6],inactive
CCN(CC)CCOc1ccc(C(=C(Cl)c2ccccc2)c2ccccc2)cc1,AC50,[1],3.15 µM (active) and 3.46 µM (active) and 3.72 µM (active)
same,AC50,[9],2.68 µM (active) [middle of 4 runs]
same,AC50,[2],2.13 µM (active)
same,AC50,[3],3.83 µM (active)
same,AC50,[5],10.2 µM (active)
O=Cc1ccccc1C=O,AC50,[6],6.78 µM (active)
CCCCCCCCCC[N+](C)(C)[O-],AC50,[2],3.09 µM (active)
CSc1ccc(Oc2ccc(S(N)(=O)=O)cc2CN(C)C)cc1C,outcome,[1],inactive
same,AC50,[2],12.8 µM (active)
same,AC50,[3],7.61 µM (active)
same,AC50,[5],25 µM (active)
same,AC50,[8],4.52 µM (active)
CC(=O)CC(c1ccccc1)c1c(O)c2ccccc2oc1=O (stereo not drawn),outcome,[1],inactive
CC(C)(C)c1ccccc1,outcome,[1],inactive
Oc1ccc(O)cc1,outcome,[7],inactive
Cc1cc(SC2=C(O)C[C@@](CCc3ccc(N)cc3)(C(C)C)OC2=O)c(C(C)(C)C)cc1CO,outcome,[2],inactive
same,outcome,[3],inactive
same,outcome,[8],inactive
CN(C)C(=O)NC1(c2ccccc2)CCN(CCC[C@]2(c3ccc(Cl)c(Cl)c3)CCCN(C(=O)c3ccccc3)C2)CC1,AC50,[3],0.596 µM (active)
same,AC50,[5],3.55 µM (active)
same,AC50,[8],0.418 µM (active)
CCC(C)N(C)C(=O)c1cc2ccccc2c(-c2ccccc2Cl)n1 (stereo not drawn),AC50,[2],6.44 µM (active)
same,AC50,[7],5.15 µM (active)
NC(=Nc1ccccc1)Nc1ccccc1,AC50,[2],0.646 µM (active)
same,outcome,[5],inactive
COC(=O)[C@H]1[C@H]2C[C@@H]3c4[nH]c5cc(OC)ccc5c4CCN3C[C@H]2C[C@@H](OC(=O)c2cc(OC)c(OC)c(OC)c2)[C@@H]1OC,AC50,[10],6.6 µM (active)
CCCCC(CC)CO (stereo not drawn),AC50,[7],0.00905 µM (active)
CC(N)=O,AC50,[7],4.98 µM (active)
O=C(O)CC(O)(CC(=O)O)C(=O)O,outcome,[7],inactive
Oc1ccccc1O,AC50,[7],0.00229 µM (active)
CO[C@@H]1COCC[C@@H]1N[C@@H]1CC[C@@](C(=O)N2CCc3ncc(C(F)(F)F)cc3C2)(C(C)C)C1,AC50,[2],1.94 µM (active)
same,AC50,[7],15.8 µM (active)
CC(COCC(C)OC(=O)c1ccccc1)OC(=O)c1ccccc1 (stereo not drawn),outcome,[3],inactive
same,AC50,[8],19.2 µM (active)
NC1CCCCC1,outcome,[7],inactive
C/C=C/C=C/C(=O)O,outcome,[7],inactive
same,outcome,[4],inactive
O=C(NS(=O)(=O)/C=C/c1cccs1)c1ccc(F)cc1Br,AC50,[7],40.7 µM (active)
CN(C)CCCN1c2ccccc2Sc2ccc(Cl)cc21,AC50,[2],2.11 µM (active)
same,AC50,[3],8.84 µM (active)
same,AC50,[5],0.0781 µM (active)
same,AC50,[8],4.24 µM (active)
O=C1O[C@H]([C@H](O)CO)C(O)=C1O,outcome,[7],inactive
CCOCCOCCO,outcome,[7],inactive
CCCCCCC(CCCCCCCCCCC(=O)OCC(COC(C)=O)OC(C)=O)OC(C)=O (stereo not drawn),outcome,[7],inactive
CC(C)(O)c1ccc(CNC(=O)c2cccnc2Oc2ccc(F)cc2)cc1,AC50,[10],34.7 µM (active)
Cn1cnc2c1c(=O)[nH]c(=O)n2C,outcome,[2],inactive
same,AC50,[3],10.5 µM (active)
same,outcome,[7],inactive
same,outcome,[8],inactive
O=C(N[C@@H](c1ccccc1)[C@@H]1CCCCN1)c1cccc(C(F)(F)F)c1Cl,AC50,[3],25 µM (active)
same,AC50,[4],9.57 µM (active)
same,AC50,[8],12.2 µM (active)
OCC(O)CO,AC50,[7],0.00229 µM (active)
CC(C)NCC(O)c1ccc(O)c(O)c1 (stereo not drawn),AC50,[7],9.71 µM (active)
same,AC50,[8],11.1 µM (active)
C=CCc1ccc(OC)c(OC)c1,outcome,[7],inactive
